Measured values taken from PubChem BioAssay (Tox21).
Records with an inconclusive call do not appear. Calls of active or inactive are those of the source. Calls follow the shape of the full dose curve.

Assays:
[1] = target: Acetylcholinesterase (Homo sapiens) (UniProt P22303); experiment: Acetylcholinesterase (AChE) small molecule antagonists: colormetric cell-based qHTS assay (AID 1347395); also: nearly all actives have a fitted effect of over 30% in size; also: potency is read from the fitted curve at half-maximal effect
Summary of the method: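 AChE inhibition read colorimetrically via DTNB–thiocholine in SH-SY5Y cells. Compound 30 min, substrate 90 min, both 37 C.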

[2] = target: Acetylcholinesterase (Homo sapiens) (UniProt P22303); experiment: Acetylcholinesterase (AChE) small molecule antagonists: enzyme-based qHTS assay (AID 1347397); settings: Potency: AChE enzyme activity inhibition; outcome: AChE enzyme activity inhibition; also: nearly all actives have a fitted effect of over 55% in size
Summary of the method: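 Colorimetric DTNB read-out of thiocholine released from acetylthiocholine by recombinant human AChE (50 mU/mL as dispensed). Compounds were preincubated 30 min at RT before substrate/DTNB addition, with a 10 min RT reaction.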

[3] = target: Acetylcholinesterase (Homo sapiens) (UniProt P22303); experiment: Acetylcholinesterase (AChE) small molecule antagonists: fluorescence cell-based qHTS assay (AID 1347398); settings: Potency: AChE activity; outcome: AChE activity; also: nearly all actives have a fitted effect of over 50% in size
Summary of the method: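 SH-SY5Y, 2,000 cells/well, attached overnight; cmpd 30 min 37 C; acetylthiocholine/Thiolite Green cocktail 40 min RT; fluorescence Ex/Em 490/520 nm.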

[4] = target: Acetylcholinesterase (Homo sapiens) (UniProt P22303); experiment: Acetylcholinesterase (AChE) small molecule antagonists: enzyme-based qHTS assay with human liver microsomes (AID 1347399); settings: Potency: qHTS inhibition; outcome: qHTS inhibition; also: nearly all actives have a fitted effect of over 60% in size
Summary of the method: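 Recombinant human AChE (50 mU/mL in the enzyme mix) and human liver microsomes (0.25 mg/mL final) were preincubated with compound and NADPH (0.25 mg/mL final) for 30 min at 37 C. Acetylthiocholine/DTNB was then added; thiocholine was read colorimetrically after 10 min at room temperature.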
% is scaled to controls: 0 for no effect and ±100 for the full control effect.

Chain of Acetylcholinesterase (Homo sapiens) (P22303 whole entry, looked up): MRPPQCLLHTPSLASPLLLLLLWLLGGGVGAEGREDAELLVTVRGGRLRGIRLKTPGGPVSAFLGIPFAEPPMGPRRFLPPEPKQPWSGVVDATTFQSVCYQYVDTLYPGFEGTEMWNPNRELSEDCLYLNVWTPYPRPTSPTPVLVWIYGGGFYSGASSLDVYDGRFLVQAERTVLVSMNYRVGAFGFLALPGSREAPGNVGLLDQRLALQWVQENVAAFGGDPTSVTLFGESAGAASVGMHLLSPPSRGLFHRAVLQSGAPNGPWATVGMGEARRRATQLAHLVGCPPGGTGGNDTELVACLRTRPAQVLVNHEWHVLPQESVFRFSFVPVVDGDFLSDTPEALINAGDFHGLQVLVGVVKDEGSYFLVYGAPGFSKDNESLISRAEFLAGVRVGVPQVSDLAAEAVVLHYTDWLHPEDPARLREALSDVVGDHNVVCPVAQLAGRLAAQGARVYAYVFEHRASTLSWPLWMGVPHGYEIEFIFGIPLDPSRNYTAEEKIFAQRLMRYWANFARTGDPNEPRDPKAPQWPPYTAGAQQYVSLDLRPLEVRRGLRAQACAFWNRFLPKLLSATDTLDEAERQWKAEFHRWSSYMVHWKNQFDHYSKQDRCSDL

FC(F)(F)c1ccccc1
inactive: Potency [1] | Potency [2] | Potency [3] | Potency [4]

O=C(NO)c1ccccc1
inactive: Potency [1] | Potency [2] | Potency [3] | Potency [4]

C[Si](O[Si](C)(C)C)O[Si](C)(C)C
inactive: Potency [1] | Potency [2] | Potency [3] | Potency [4]

O=C1CCCc2ccccc21
inactive: Potency [1] | Potency [2] | Potency [3] | Potency [4]

C=CCCC(=O)/C=C/C1C(C)=CCCC1(C)C (stereo not given)
inactive: Potency [1] | Potency [2] | Potency [3] | Potency [4]

C[C@](N)(Cc1ccc(O)cc1)C(=O)O
inactive: activity, negative = inhibition [1] -0.0506% [at 10.5 µM] | activity change, negative = inhibition [2] 0.139% [at 10.5 µM] | activity change, negative = inhibition [3] 3.21% [at 10.5 µM] | activity change, negative = inhibition [4] -2.1% [at 10.5 µM]

CC(O)(c1ccc(Cl)cc1)c1ccc(Cl)cc1
inactive: Potency [1] | Potency [2] | Potency [3] | Potency [4]

C/C=C/C(=O)CCCC
inactive: Potency [1] | Potency [2] | Potency [3] | Potency [4]

OC(CCN1CCCCC1)(c1ccccc1)c1ccccc1
inactive: Potency [1] | Potency [2] | Potency [3] | Potency [4]

O=c1[nH]cccc1O
inactive: Potency [1] | Potency [2] | Potency [3] | Potency [4]

CCCCCCCCS(=O)(=O)O
inactive: Potency [1] | Potency [2] | Potency [3] | Potency [4]

CC1=NN(c2cc(Cl)c(S(=O)(=O)O)cc2Cl)C(=O)C1N=Nc1ccc(S(=O)(=O)O)cc1 (stereo not given)
inactive: Potency [1] | Potency [2] | Potency [3] | Potency [4]

O=C(O)c1cc(=O)[nH]c(=O)[nH]1
inactive: Potency [1] | Potency [2] | Potency [3] | Potency [4]

COCCOC[C@H](CC1(C(=O)NC2CCC(C(=O)O)CC2)CCCC1)C(=O)Oc1ccc2c(c1)CCC2 (stereo not given in full)
inactive: Potency [1] | Potency [2] | Potency [3] | Potency [4]

CC(=O)OCC(=O)[C@H]1CC[C@H]2[C@@H]3CCC4=CC(=O)CC[C@]4(C)[C@H]3CC[C@]12C
inactive: Potency [1] | Potency [2] | Potency [3] | Potency [4]

C/C(=C\c1ccc(C(=O)O)cc1)c1ccc2c(c1)C(C)(C)CCC2(C)C
inactive: Potency [1] | Potency [2] | Potency [3] | Potency [4]

Cc1occc1S
inactive: Potency [1] | Potency [2] | Potency [3] | Potency [4]

COc1ccc(O)cc1
inactive: Potency [1] | Potency [2] | Potency [3] | Potency [4]

CCCCCCCN
inactive: Potency [1] | Potency [2] | Potency [3] | Potency [4]

CC(C)(CCC(=O)O)C(=O)O
inactive: Potency [1] | Potency [2] | Potency [3] | Potency [4]

O=C1OC2(c3ccccc31)c1ccc(O)c(Br)c1Oc1c2ccc(O)c1Br
inactive: Potency [1] | Potency [2] | Potency [3] | Potency [4]

O=C(c1ccc(O)cc1)c1ccc(O)cc1
inactive: Potency [1] | Potency [2] | Potency [3] | Potency [4]

CCCc1cc(=O)[nH]c(=S)[nH]1
inactive: Potency [1] | Potency [2] | Potency [3] | Potency [4]

COC(=O)c1cc(Cl)c(NC(C)=O)cc1OC
inactive: Potency [2] | Potency [3] | Potency [4]
active: Potency [1] 27.5 µM

CC(=O)Oc1ccc(C2(c3ccc(OC(C)=O)cc3)Oc3ccccc3NC2=O)cc1
inactive: Potency [1] | Potency [2] | Potency [3] | Potency [4]

CCCCOc1cc(C(=O)NCCN(CC)CC)c2ccccc2n1
inactive: Potency [1] | Potency [2] | Potency [3] | Potency [4]

CC(CNC1CCCCC1)OC(=O)c1ccccc1 (stereo not given)
inactive: Potency [1] | Potency [2] | Potency [3] | Potency [4]

COC(=O)c1ccccc1
inactive: Potency [1] | Potency [2] | Potency [3] | Potency [4]

C[C@H]1C[C@H](O)c2ccsc2S1(=O)=O
inactive: Potency [1] | Potency [2] | Potency [3] | Potency [4]

Cn1c(=O)c2[nH]cnc2n(C)c1=O
inactive: Potency [1] | Potency [2] | Potency [3] | Potency [4]

CCCCC(CC)COC(=O)c1ccccc1C(=O)O (stereo not given)
inactive: Potency [1] | Potency [2] | Potency [3] | Potency [4]

COCN(COC)c1nc(N(COC)COC)nc(N(COC)COC)n1
inactive: Potency [1] | Potency [2] | Potency [3] | Potency [4]

CN1CCC[C@@H]1c1cccnc1
inactive: Potency [1] | Potency [2] | Potency [3] | Potency [4]

CCN1CCc2nc(N)oc2CC1
inactive: Potency [1] | Potency [2] | Potency [3] | Potency [4]

CNC[C@H](O)[C@@H](O)[C@H](O)[C@H](O)CO
inactive: Potency [1] | Potency [2] | Potency [3] | Potency [4]

CC(C)(C)c1ccc(O)c(C(C)(C)C)c1
inactive: Potency [1] | Potency [2] | Potency [3] | Potency [4]

C[C@@H]1C[C@H]2[C@@H]3CCC4=CC(=O)C=C[C@]4(C)[C@@]3(F)[C@@H](O)C[C@]2(C)[C@@]1(O)C(=O)COC(=O)c1ccncc1
inactive: Potency [1] | Potency [2] | Potency [3] | Potency [4]

Oc1c(I)cc(Cl)c2cccnc12
inactive: Potency [1] | Potency [2] | Potency [3] | Potency [4]

NC(=O)N(O)[C@@H]1COc2cc(OCc3ccccc3)ccc21
inactive: Potency [1] | Potency [2] | Potency [3] | Potency [4]

O=C(O)[C@H](O)[C@@H](O)[C@H](O[C@@H]1O[C@H](CO)[C@H](O)[C@H](O)[C@H]1O)[C@H](O)CO
inactive: Potency [1] | Potency [2] | Potency [3] | Potency [4]

O=c1[nH]c(=O)n([C@H]2CCCO2)cc1F
inactive: Potency [1] | Potency [2] | Potency [3] | Potency [4]

CC(C)CC(=O)OCc1ccccc1
inactive: Potency [1] | Potency [2] | Potency [3] | Potency [4]

O=S(=O)(O)c1ccc(O)cc1
inactive: Potency [1] | Potency [2] | Potency [3] | Potency [4]

CC(C)OCC1CO1 (stereo not given)
inactive: Potency [1] | Potency [2] | Potency [3] | Potency [4]

COC(=O)c1ccc2cc(C(=O)OC)ccc2c1
inactive: activity, negative = inhibition [1] 3.17% [at 23.6 µM] | activity change, negative = inhibition [2] -0.273% [at 23.6 µM] | activity change, negative = inhibition [3] -7.2% [at 23.8 µM] | activity change, negative = inhibition [4] -4.52% [at 23.6 µM]

CC(C)c1ccccc1C(C)C
inactive: Potency [1] | Potency [2] | Potency [3] | Potency [4]

OCC(O)CS (stereo not given)
inactive: Potency [1] | Potency [2] | Potency [3] | Potency [4]

C=CC(=O)OCCOC(=O)CCC(=O)O
inactive: Potency [1] | Potency [2] | Potency [3] | Potency [4]

Cc1cc2c(cc1S(N)(=O)=O)S(=O)(=O)CCC2
active: Potency [1] 17.4 µM
inactive: Potency [2] | Potency [3] | Potency [4]

CCCS(=O)c1ccc2nc(NC(=O)OC)[nH]c2c1 (stereo not given)
inactive: Potency [1] | Potency [2] | Potency [3] | Potency [4]

OCC#CCO
inactive: Potency [1] | Potency [2] | Potency [3] | Potency [4]

Cc1oc(=O)oc1CN1CCN(c2cc3c(cc2F)c(=O)c(C(=O)O)c2n3C(C)S2)CC1 (stereo not given)
inactive: Potency [1] | Potency [2] | Potency [3] | Potency [4]

CCN1CN(CC)CN(CC)C1
inactive: Potency [1] | Potency [2] | Potency [3] | Potency [4]

CCCCCCCC(=O)O
inactive: Potency [1] | Potency [2] | Potency [3] | Potency [4]

CC(C)c1ccccc1N
inactive: Potency [1] | Potency [2] | Potency [3] | Potency [4]

c1ccc2scnc2c1
inactive: Potency [1] | Potency [2] | Potency [3] | Potency [4]

COCCOCC(OC)OC
inactive: Potency [1] | Potency [2] | Potency [3] | Potency [4]

Clc1ccc(C(c2ccccc2Cl)C(Cl)Cl)cc1 (stereo not given)
inactive: Potency [1] | Potency [2] | Potency [3] | Potency [4]

CN1Cc2c(N)cccc2C(c2ccccc2)C1 (stereo not given)
inactive: Potency [1] | Potency [2] | Potency [3] | Potency [4]

C1=C\CC/C=C\CC/1
inactive: Potency [1] | Potency [2] | Potency [3] | Potency [4]
